The panel holds about 79,000 compounds, 15% with a hit somewhere; the sample as a whole holds those more often. Unmarked numbers belong to inactive results. No stated cut-off is given here; in the data, active means growth inhibition above about 70%; inactive means the rest.
Assay: NCI Yeast Anticancer Drug Screen. Data for the mlh1 rad18 strain (AID 175)
Conditions: S. cerevisiae mlh1 rad18 strain growth inhibition, stronger effect = higher value; at 50.0 µM unless noted
Method in brief: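 Growth inhibition of the yeast strain was measured after compound exposure and expressed relative to vehicle-treated controls. The strain carries defined defects in DNA damage repair.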

| Compound | growth inhibition [%] |
| --- | --- |
| COc1ccc2cc(N3CCCC3)ccc2c1 | -37.8 |
| COc1cccc(C2SC(N)=Nc3c2c(C)nn3C(=O)c2ccccc2O)c1 (stereo not given) | 24.9 |
| CCCC(=O)OCC1OC(n2cc(F)c(=O)[nH]c2=O)CC1OC(=O)CCC (stereo not given) | 10.2 |
| COc1ccccc1NC(=O)C(/C=N/C(=S)NNC(C)=O)=C(/C)O | 2.45 |
| COC1CN(C(C)(C)C)C1 | 0.95 |
| Brc1ccc(-c2ccccc2)cc1 | 21.4 |
| CN(C)c1ccc(NC(=O)C(c2ccccc2)c2ccccc2)cc1 | -12.9 |
| NC(=S)C(=S)N=Cc1c(O)c2ccccc2oc1=O | 40.5 |
| Nc1nc(CCc2ccc(NC(=O)CBr)cc2)c(CCCCc2ccccc2)c(=O)[nH]1 | 16.2 |
| C[N+](C)(C)c1ccc2[nH]c3ccccc3c2c1 | 7.55 |
| COc1ccc(OC(C)C(=O)O)c2c(=O)ccccc12 (stereo not given) | 22.1 |
| NC1(CC(=O)O)CCN(Cc2ccccc2)CC1 | 2.4 |
| COc1cc2c(cc1OCc1ccccc1)C(Cc1cc(Br)sc1Br)=NCC2 | 43.4 |
| Nc1ccc(S(=O)(=O)Nc2cc(C(F)(F)F)cc(C(F)(F)F)c2)cc1 | 32 |
| O=C(O)c1ccc(NCC(O)COc2ccc([N+](=O)[O-])cc2)cc1 (stereo not given) | 0.25 |
| CS(=O)(=O)c1cccc(C(=O)O)c1 | -18 |
| O=c1oc(-c2ccccc2)nc2c1sc1nc(-c3ccccc3)oc(=O)c12 | 49.4 |
| O=C1CN(Cc2ccc3c(c2)OCO3)NO1 | -26.5 |
| Clc1ccc(N=Nc2nc3ccccc3nc2N=Nc2ccc(Cl)cc2Cl)c(Cl)c1 | 0.55 |
| CCOc1ccc(/C=C(\C(=O)c2ccccc2)S(=O)(=O)c2ccc(OC)cc2)cc1OC | 57 |

| Compound | growth inhibition [%] |
| --- | --- |
| OC(Cc1ccc2ccccc2n1)(C(F)(F)F)C(F)(F)F | -21.8 |
| CCC(=O)c1ccc(OC)cc1OC | -20.1 |
| O=C(O)C(Cc1cccs1)C(=O)O | -4.25 |
| O=C(Cc1ccccc1)c1ccccc1C(=O)NCc1ccncc1 | -0.6 |
| [N-]=[N+]=NC1(N=[N+]=[N-])C(=O)Nc2ccccc2C1=O (stereo not given) | 12.6 |
| C/C(CCCCCCCCCCCC/C(C)=N\Nc1ccc([N+](=O)[O-])cc1[N+](=O)[O-])=N/Nc1ccc([N+](=O)[O-])cc1[N+](=O)[O-] | 31.6 |
| N#CC1(OC2CCCCO2)Cc2ccccc2C1 (stereo not given) | -1.15 |
| C/C(=N\NC(=O)Nc1ccc(N=Nc2ccccc2)cc1)c1ccncc1 | 10.7 |
| COc1cc(C2NC(C(=O)O)CS2)cc(OC)c1OC (stereo not given) | -5.85 |
| Cc1cc(=O)n2nc(CSc3nnc(N)s3)sc2n1 | 4.2 |
| Cc1c(CCCl)c(N=P(c2ccccc2)(c2ccccc2)c2ccccc2)n2c(nc3ccccc32)c1C#N | 18.6 |
| CCOC(=O)C(F)C(=O)OCC | -5.4 |
| CCC(=O)CC(=O)CCC(=O)Nc1ccc(Cl)cc1C | -9.55 |
| Cc1c(=O)n(C)c2ccccc2[n+]1[O-] | 7.65 |
| CCCCCCC/C=C/C1CC(=O)OC1=O (stereo not given) | 29.6 |
| CC(C)(C)OC(=O)CC(NC(=O)OC(C)(C)C)C(=O)NC(C(=O)O)C(O)c1ccccc1 (stereo not given) | -28.6 |
| C1COC2(OC1)OCCCO2 | 3.05 |
| Oc1ccc(Br)cc1/C=N/c1nc2ccccc2s1.Oc1ccc(Br)cc1/C=N/c1nc2ccccc2s1.[Cu] | 43.5 |
| OCC1C(CO)C2CC1C1N=NN(c3ccccc3)C21 (stereo not given) | -13.3 |
| CCc1cccc(CC)c1NC(=O)OCCN(CC)CC | 4.15 |
